# In PMC8384837, “Expanding the binding specificity for RNA recognition by a PUF domain”:
# Positions count from the first letter of the chain named.
# Key:
# Test in all cases: yeast three-hybrid, YBZ-1, SC-Leu-His + 0.5 mM 3-AT, 4 days
# Settings in all cases: tags: N-Gal4 AD-HA kept; label: inside an RPR1-promoter hybrid RNA with tandem MS2 sites; ssRNA
# PUM1 PUF domain R6-FHR = molecular target: T1, PUM1 PUF domain R6-FHR (Homo sapiens, UniProt Q14671 828-1176, N1043F;Y1044H;Q1047R)
# T1 sequence: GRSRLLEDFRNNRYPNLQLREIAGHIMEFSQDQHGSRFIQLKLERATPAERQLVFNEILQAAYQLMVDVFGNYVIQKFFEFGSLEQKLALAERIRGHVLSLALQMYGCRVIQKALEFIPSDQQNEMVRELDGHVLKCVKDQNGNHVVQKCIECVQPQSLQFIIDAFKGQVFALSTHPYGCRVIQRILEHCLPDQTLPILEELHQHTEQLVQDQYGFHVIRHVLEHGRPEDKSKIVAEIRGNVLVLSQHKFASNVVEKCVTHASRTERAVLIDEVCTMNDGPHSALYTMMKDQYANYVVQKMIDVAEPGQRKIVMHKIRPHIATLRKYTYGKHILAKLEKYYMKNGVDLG
# Outline: (§1)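 A centromeric plasmid in strain YBZ-1 co-expressed Pumilio-1 PUF domain libraries, randomized at the three base-contacting residues of each repeat, with matching RNA elements; the strain carries a LexA–MS2 coat fusion and a HIS3 reporter. After four days on SC-Leu (input) or SC-Leu-His + 0.5 mM 3-AT (selection), the repeat regions were PCR-amplified and Illumina-sequenced. The interaction score is the log change in variant frequency from input to selection, using log2 and a pseudocount of 1 where absent.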
# PUM1 PUF domain R6-LYM = molecular target: T2, PUM1 PUF domain R6-LYM (Homo sapiens, UniProt Q14671 828-1176, N1043L;Q1047M)
# T2 sequence: T1 sequence with F216L, H217Y, R220M
# Outline: as §1
# PUM1 PUF domain R6-AFF = molecular target: T3, PUM1 PUF domain R6-AFF (Homo sapiens, UniProt Q14671 828-1176, N1043A;Y1044F;Q1047F)
# T3 sequence: T1 sequence with F216A, H217F, R220F
# Outline: as §1
# PUM1 PUF domain R8-NFR = PUM1 PUF domain R8-NFR (Homo sapiens, UniProt Q14671 828-1176, Y1123F;Q1126R)
# Outline: as §1
# PUM1 PUF domain R5-GRS = PUM1 PUF domain R5-GRS (Homo sapiens, UniProt Q14671 828-1176, C1007G;Q1011S)
# Outline: as §1
# PUM1 PUF domain R3-MRL = PUM1 PUF domain R3-MRL (Homo sapiens, UniProt Q14671 828-1176, C935M;Q939L)
# Outline: as §1
# PUM1 PUF domain R5-RQK = PUM1 PUF domain R5-RQK (Homo sapiens, UniProt Q14671 828-1176, C1007R;R1008Q;Q1011K)
# Outline: as §1
# PUM1 PUF domain R8-PWC = PUM1 PUF domain R8-PWC (Homo sapiens, UniProt Q14671 828-1176, N1122P;Y1123W;Q1126C)
# Outline: as §1
# PUM1 PUF domain R6-SRQ = molecular target: T4, PUM1 PUF domain R6-SRQ (Homo sapiens, UniProt Q14671 828-1176, N1043S;Y1044R)
# T4 sequence: T1 sequence with F216S, H217R, R220Q
# Outline: as §1
# PUM1 PUF domain R3-MRT = PUM1 PUF domain R3-MRT (Homo sapiens, UniProt Q14671 828-1176, C935M;Q939T)
# Outline: as §1
# PUM1 PUF domain R5-GRS, sequence (Q14671 828-1176 C1007G/Q1011S): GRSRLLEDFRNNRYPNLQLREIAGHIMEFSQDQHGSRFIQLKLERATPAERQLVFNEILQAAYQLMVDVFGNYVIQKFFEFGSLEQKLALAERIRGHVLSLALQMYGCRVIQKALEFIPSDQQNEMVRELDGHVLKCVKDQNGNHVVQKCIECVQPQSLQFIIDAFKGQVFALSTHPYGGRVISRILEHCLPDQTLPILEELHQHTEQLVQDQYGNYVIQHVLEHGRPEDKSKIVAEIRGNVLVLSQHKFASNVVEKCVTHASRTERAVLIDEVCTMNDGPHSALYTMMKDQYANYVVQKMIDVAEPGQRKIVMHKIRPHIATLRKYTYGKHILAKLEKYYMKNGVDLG
sequence,measurement,setting,value
GGCUAGAACUAGUGGAUCCCCCGGCGCCCGGCGGCUCGAGCCCGGGUAAGUGUAAAUAGUCUGCAUGCCGCCGGGCGCCAUGCCUGCAGGUCGACUCUAGAAAACAUG,binding signal,PUM1 PUF domain R6-FHR,3.45 log2 enrichment (interaction score)
same,binding signal,PUM1 PUF domain R6-LYM,5.36 log2 enrichment (interaction score)
same,binding signal,PUM1 PUF domain R6-AFF,5.23 log2 enrichment (interaction score)
same,binding signal,PUM1 PUF domain R8-NFR,3.8 log2 enrichment (interaction score)
same,binding signal,PUM1 PUF domain R5-GRS,3.71 log2 enrichment (interaction score)
GGCUAGAACUAGUGGAUCCCCCGGCGCCCGGCGGCUCGAGCCCGGGUAAGUGUAAGUAGUCUGCAUGCCGCCGGGCGCCAUGCCUGCAGGUCGACUCUAGAAAACAUG,binding signal,PUM1 PUF domain R3-MRL,2.68 log2 enrichment (interaction score)
GGCUAGAACUAGUGGAUCCCCCGGCGCCCGGCGGCUCGAGCCCGGGUAAGUGUCAAUAGUCUGCAUGCCGCCGGGCGCCAUGCCUGCAGGUCGACUCUAGAAAACAUG,binding signal,PUM1 PUF domain R5-RQK,3.94 log2 enrichment (interaction score)
same,binding signal,PUM1 PUF domain R5-GRS,1.13 log2 enrichment (interaction score)
GGCUAGAACUAGUGGAUCCCCCGGCGCCCGGCGGCUCGAGCCCGGGUAAGCGUAAAUAGUCUGCAUGCCGCCGGGCGCCAUGCCUGCAGGUCGACUCUAGAAAACAUG,binding signal,PUM1 PUF domain R8-PWC,2.98 log2 enrichment (interaction score)
same,binding signal,PUM1 PUF domain R8-NFR,3.71 log2 enrichment (interaction score)
GGCUAGAACUAGUGGAUCCCCCGGCGCCCGGCGGCUCGAGCCCGGGUAAGUGAAAAUAGUCUGCAUGCCGCCGGGCGCCAUGCCUGCAGGUCGACUCUAGAAAACAUG,binding signal,PUM1 PUF domain R6-SRQ,3.17 log2 enrichment (interaction score)
GGCUAGAACUAGUGGAUCCCCCGGCGCCCGGCGGCUCGAGCCCGGGUAAGUGUAAUUAGUCUGCAUGCCGCCGGGCGCCAUGCCUGCAGGUCGACUCUAGAAAACAUG,binding signal,PUM1 PUF domain R3-MRL,1.67 log2 enrichment (interaction score)
same,binding signal,PUM1 PUF domain R3-MRT,3.61 log2 enrichment (interaction score)
GGCUAGAACUAGUGGAUCCCCCGGCGCCCGGCGGCUCGAGCCCGGGUAAGUGUGAAUAGUCUGCAUGCCGCCGGGCGCCAUGCCUGCAGGUCGACUCUAGAAAACAUG,binding signal,PUM1 PUF domain R5-GRS,2.01 log2 enrichment (interaction score)
GGCUAGAACUAGUGGAUCCCCCGGCGCCCGGCGGCUCGAGCCCGGGUAAGUGUUAAUAGUCUGCAUGCCGCCGGGCGCCAUGCCUGCAGGUCGACUCUAGAAAACAUG,binding signal,PUM1 PUF domain R5-RQK,4.75 log2 enrichment (interaction score)
same,binding signal,PUM1 PUF domain R5-GRS,4.35 log2 enrichment (interaction score)
